“And” between values parts separate entries of the source, which are not always exact repeats. Equal values may be shown once. Inconclusive results are not listed. The source made the active and inactive calls. The call rests on the fitted dose curve; in most records, active means well fitted inhibition curve with a large enough effect; inconclusive means small, poorly fitted or top-dose-only effect; inactive means no such curve, though single readings can be large or run the other way.
Each molecule was assayed against Cytochrome P450 3A4 (Homo sapiens) (UniProt P08684) (assay: qHTS Assay for Inhibitors and Substrates of Cytochrome P450 3A4 (AID 884; further: nearly all actives have a fitted effect of over 50% in size)). Conditions: recombinant CYP3A4, Luciferin-PPXE luminescence; series mostly up to 57.1 µM.
Chain of Cytochrome P450 3A4 (Homo sapiens) (P08684 whole entry, looked up): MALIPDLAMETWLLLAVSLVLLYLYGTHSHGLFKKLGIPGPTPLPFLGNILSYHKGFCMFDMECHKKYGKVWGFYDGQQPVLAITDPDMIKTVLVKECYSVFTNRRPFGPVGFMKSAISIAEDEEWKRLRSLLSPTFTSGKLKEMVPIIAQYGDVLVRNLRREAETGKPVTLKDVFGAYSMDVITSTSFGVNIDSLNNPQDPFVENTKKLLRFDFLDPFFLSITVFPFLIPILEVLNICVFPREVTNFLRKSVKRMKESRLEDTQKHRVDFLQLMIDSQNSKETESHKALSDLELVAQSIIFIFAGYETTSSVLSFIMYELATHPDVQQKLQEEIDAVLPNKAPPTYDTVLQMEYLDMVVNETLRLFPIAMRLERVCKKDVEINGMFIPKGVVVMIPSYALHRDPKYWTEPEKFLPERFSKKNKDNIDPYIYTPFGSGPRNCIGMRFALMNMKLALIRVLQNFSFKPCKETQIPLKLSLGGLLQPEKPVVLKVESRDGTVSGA
In short: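 20 nM human CYP3A4 with 25 uM Luciferin-PPXE (at KM) in 200 mM KPO4, preincubated 10 min with compound; NADPH regeneration started a 60 min RT reaction. Luciferin detected by luminescence, normalized to 57 uM ketoconazole as full inhibition.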
On the % scale 0 is the no-effect control and ±100 the full control effect.

Activity change, negative = inhibition, inactive:
COC(=O)NC(c1ccco1)[C@@]1(C(=O)OC)CCCC1=O (stereo not given in full) -10.6% [at 11.4 µM]
COC(=O)NC(c1cccc(C)c1)[C@@]1(C(=O)OC)CCCC1=O (stereo not given in full) -25.8% [at 11.4 µM]
COC(=O)NC(CC(C)=O)c1cccc(F)c1 (stereo not given) -53.6% [at 11.4 µM]
O=C1C=CC2(OCCCO2)C(Br)=C1 -14% [at 11.4 µM]
OCC1OC(C#Cc2ccccc2)C=CC1OCc1ccccc1 (stereo not given) -24.2% [at 11.4 µM]
C=CCC1C=CC(OC(=O)OCC)C(COC(=O)OCC)O1 (stereo not given) -26.9% [at 11.4 µM]
CC(C)CN1CCc2nc(-c3ccccc3)c3c(c2CC1)COC(C)C3 (stereo not given) -18.5% [at 11.4 µM]
CCOC(=O)CCCCC1=CC2=CC(=O)C(C)(O)C(=O)C2=CO1 (stereo not given) -20.4% [at 11.4 µM]
COC(=O)NC(CC(C)=O)c1cccs1 (stereo not given) -9.41% [at 11.4 µM]
COC(=O)NC(CC(C)=O)c1ccccc1 (stereo not given) -12.9% [at 11.4 µM]
CC(O)CCCCCCC/C=C/C=C/C(N)=O (stereo not given) -10.1% [at 11.4 µM]
COC(=O)NC(c1ccc2ccccc2c1)C(C(C)=O)C(=O)OC (stereo not given) -19.4% [at 11.4 µM]
CCOC(=O)OCC1OC(C#CC(C)(C)C)C=CC1OC(=O)OCC (stereo not given) -18.5% [at 11.4 µM]
CC12C=C(/C=C/c3ccc(F)cc3)C(C)(C1)C(c1ccc(F)cc1)CC2=O (stereo not given) -18.4% [at 11.4 µM]
CCN1C(C)=C(C(=O)OC)C(c2ccccc2)N2C(=O)[C@@]3(C(=O)OC)O[C@@]12C1C(=O)N(c2ccccc2)C(=O)C13 (stereo not given in full) -20.6% [at 11.4 µM]
CCOC(=O)[C@]1(C(NC(=O)OC)c2cccc(C)c2)CCCC1=O (stereo not given in full) -23.1% [at 11.4 µM]
CC(=O)OCC1OC(C#CC(C)(C)C)C=CC1OC(C)=O (stereo not given) -15.4% [at 11.4 µM] and -10.3% [at 11.4 µM]
COc1ccc(OC)c(C2OCCC=CC2C)c1 (stereo not given) -16.9% [at 11.4 µM]
COC(=O)NC(CC(C)=O)c1ccc(F)cc1 (stereo not given) -12% [at 11.4 µM]
CCN1C(C)=C(C(=O)OC)C(c2ccccc2)N2C(=O)[C@@]3(C(=O)OC)O[C@@]12C1C(=O)N(C)C(=O)C13 (stereo not given in full) -27.7% [at 11.4 µM]
COC(=O)CC1=COC(O)C2C(CO)=CC[C@@H]12 (stereo not given in full) -14.7% [at 11.4 µM]
COC(=O)NC(c1cccc(F)c1)[C@@]1(C(=O)OC)CCCC1=O (stereo not given in full) -15.7% [at 11.4 µM]
CC(C)C(=O)NC(=O)C1CCCN1C(=O)/C=C/c1ccccc1 (stereo not given) -10.1% [at 11.4 µM]
COc1cccc(C2NC(C(=O)O)CCC2C)c1 (stereo not given) -16.8% [at 11.4 µM]
COC(=O)NC(CC(C)=O)c1ccc(Cl)cc1 (stereo not given) -19.1% [at 11.4 µM]
CC12C=C(/C=C/C=C/c3ccco3)C(C)(C1)C(/C=C/c1ccco1)CC2=O (stereo not given) 5.62% [at 11.4 µM]
CC1CCC2C(=O)N3CCCC3C(=O)N2C1c1ccc(Br)cc1 (stereo not given) -43.7% [at 11.4 µM] and -27.2% [at 11.4 µM]
CC1(C)Oc2cc3c(cc2O1)OC(C)(C)O3 -26.4% [at 11.4 µM]
COc1cc(C2c3[nH]c4ccccc4c3CC3C(=O)N4C(Cc5c([nH]c6ccccc56)C4c4cc(OC)c(OC)c(OC)c4)C(=O)N32)cc(OC)c1OC (stereo not given) -16.6% [at 11.4 µM]
COC1C(O)COC1/C=C/c1ccccc1 (stereo not given) -19.7% [at 11.4 µM]
COC(=O)NC(c1ccc(Cl)cc1)C(C(C)=O)C(=O)OC (stereo not given) -15.4% [at 11.4 µM]
COC(=O)NC(c1cccc(C)c1)[C@]1(C(C)=O)CCCC1=O (stereo not given in full) -27.8% [at 11.4 µM]
COC(=O)NC(CC(C)=O)c1cccc(C)c1 (stereo not given) -19.5% [at 11.4 µM]
CC(=O)OCC1OC(c2ccc(C(C)=O)cc2)C=CC1OC(C)=O (stereo not given) -20.5% [at 11.4 µM]
CCN1C(C)=C(C(=O)OC)C(c2ccccc2)N2C(=O)[C@](O)(C(=O)OC)CC(C(C)=O)=C12 (stereo not given in full) -13.9% [at 11.4 µM]
